Drawing on PubChem BioAssay (NCI), this text covers growth for 14 compounds.

Test systems include NCI-H23 lung; NCI-H226 lung; NCI-H322M lung; HOP-62 NSCLC; NCI-H460 lung; HOP-92 NSCLC; NCI-H522 lung; A549/ATCC NSCLC; 786-0 renal; COLO 205 colon.
Assay in all cases: NCI-60 one-dose screen, 48 h (100 = growth as untreated, 0 = no growth, -100 = all killed)
Conditions in all cases: 10 µM unless noted

The panel holds about 83,000 compounds, 20% with a hit somewhere; the sample as a whole holds those more often.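 Each cell line was grown in a 96-well plate and treated with one concentration of compound for 48 hours. Values below 10 were considered active.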 Values without a mark were called inactive. Calls of active or inactive are those of the source.

With `Nc1c(C(=O)Nc2ccncc2)sc2nc3c(cc12)CCCCCC3`, the growth with NCI-H23 lung is 88.6%; in the assay with NCI-H226 lung, 80.4%; with NCI-H322M lung, 80.6%; with HOP-62 NSCLC, 96.6%; in the assay on NCI-H460 lung it was 89.9%; with HOP-92 NSCLC, 67.1%. In addition, the growth was 81.6% in the assay on NCI-H522 lung, 76.7% in the assay on A549/ATCC NSCLC, 74.6% with 786-0 renal and 104% with COLO 205 colon.

Turning to `CCOC(=O)c1c(C)c2c(n1C)CSc1cc(C(=O)c3ccccc3)c(=O)[nH]c1-2`, the growth in the assay with NCI-H23 lung was 81.7% [100 µM]; in the assay on NCI-H226 lung, 98.3% [100 µM]; in the assay on NCI-H322M lung, 90.5% [100 µM]; in the assay on HOP-62 NSCLC it was 103% [100 µM]; in the assay on NCI-H460 lung it was 79.6% [100 µM]; in the assay on HOP-92 NSCLC it was 84.4% [100 µM]. Besides, the growth with NCI-H522 lung was 97.5% [100 µM]; in the assay with A549/ATCC NSCLC, 78.9% [100 µM]; in the assay with 786-0 renal, 106% [100 µM]; in the assay on COLO 205 colon, 117% [100 µM].

With `COc1ccc2cc(-c3ccc(NC(C)=O)c(=O)o3)ccc2c1`, the growth in the assay on NCI-H23 lung was 94.4%; with NCI-H226 lung, 94.4%; with NCI-H322M lung, 92.2%; with HOP-62 NSCLC, 94.3%; in the assay on NCI-H460 lung it was 100%; in the assay on HOP-92 NSCLC, 97.8%. The growth in the assay with NCI-H522 lung was 78.8%; in the assay on A549/ATCC NSCLC it was 87.5%; in the assay on 786-0 renal, 98.8%; in the assay on COLO 205 colon, 115%.

Turning to `CN1CCN(c2ccc(C(=O)Nc3cccc(C#Cc4cccc5[nH]nc(N)c45)c3)cc2C(F)(F)F)CC1`, the growth in the assay with NCI-H23 lung is -51.9% (active); in the assay on NCI-H226 lung it was 15.6%; with NCI-H322M lung, -24.6% (active); in the assay with HOP-62 NSCLC it was -63.7% (active); in the assay with NCI-H460 lung, -68.4% (active); in the assay with HOP-92 NSCLC, -11.8% (active). For the same compound, the growth with NCI-H522 lung was -59.1% (active); in the assay with A549/ATCC NSCLC, -67.2% (active); with 786-0 renal, -70.4% (active); in the assay with COLO 205 colon, -72.9% (active).

Regarding `CCCCCC(=O)OCC(=O)O[C@@H]1C[C@]2(C(C)C)O[C@@]1(C)[C@@H]1CC[C@@H](C)[C@H]1[C@@H]2OC(=O)/C=C/c1ccccc1`, the growth with NCI-H23 lung is 91.3%; in the assay on NCI-H226 lung, 86%; in the assay with NCI-H322M lung, 84.6%; in the assay on HOP-62 NSCLC, 91.7%; in the assay with NCI-H460 lung, 93.3%; in the assay with HOP-92 NSCLC it was 95.3%. For the same compound, the growth in the assay on NCI-H522 lung is 55.9%; with A549/ATCC NSCLC, 78.7%; with 786-0 renal, 54.4%; in the assay on COLO 205 colon, 73.9%.

For `CCCC(=O)NC(c1ccc2c(c1)OCO2)c1ccc2cccnc2c1O` (stereo not given), the growth was 24.1% in the assay on NCI-H23 lung; 12.2% with NCI-H226 lung; 25.9% in the assay on NCI-H322M lung; 20.4% in the assay on HOP-62 NSCLC; 9.17% (active) in the assay with NCI-H460 lung; 31.4% with HOP-92 NSCLC. For the same compound, the growth in the assay with NCI-H522 lung is -4.35% (active); with A549/ATCC NSCLC, 20.8%; in the assay with 786-0 renal, 19.8%; in the assay on COLO 205 colon it was 8.58% (active).

For `COC(=O)c1cc(-c2ccccc2)[nH]c1N/N=C/c1c(Cl)cccc1Cl`, the growth was 14.2% in the assay on NCI-H23 lung; 37.9% in the assay with NCI-H226 lung; 34.6% in the assay on NCI-H322M lung; -28.2% (active) with HOP-62 NSCLC; -3.25% (active) in the assay on NCI-H460 lung; 10.5% in the assay with HOP-92 NSCLC. In addition, the growth was -41.9% (active) in the assay with NCI-H522 lung, 21.7% in the assay on A549/ATCC NSCLC, 9.31% (active) in the assay with 786-0 renal and 12.5% in the assay on COLO 205 colon.

As for `O=C1Nc2ccc(Br)cc2/C1=N/c1n[nH]c(=S)s1`, the growth in the assay on NCI-H23 lung is 93.3%; in the assay with NCI-H226 lung it was 99.4%; in the assay on NCI-H322M lung, 107%; in the assay with HOP-62 NSCLC, 89%; in the assay with NCI-H460 lung it was 106%; in the assay on HOP-92 NSCLC, 94.8%. Moreover, the growth was 93.4% with NCI-H522 lung, 98% in the assay with A549/ATCC NSCLC, 97.8% in the assay with 786-0 renal and 114% in the assay on COLO 205 colon.

On to `CSc1nnc(-c2cnn3c2NC(c2ccccc2)C3)n1-c1ccc(C(F)(F)F)cc1` (stereo not given), for which the growth with NCI-H23 lung is 72.6%; in the assay on NCI-H226 lung, 73.5%; in the assay on NCI-H322M lung, 72.3%; in the assay on HOP-62 NSCLC, 61.1%; in the assay on NCI-H460 lung, 61.8%; in the assay on HOP-92 NSCLC, 64.3%. Besides, the growth in the assay with NCI-H522 lung is 26.1%; with A549/ATCC NSCLC, 45.5%; in the assay with 786-0 renal, 66.1%; with COLO 205 colon, 63.9%.

As for `COC(=O)c1c2c(c[n+]([O-])c1C)C(=O)C(NCc1ccccc1)=CC2=O`, the growth with NCI-H23 lung is -34.1% (active); in the assay on NCI-H226 lung, -9.27% (active); in the assay on NCI-H322M lung it was -8.65% (active); in the assay on HOP-62 NSCLC, 4.14% (active); with NCI-H460 lung, -30.3% (active); with HOP-92 NSCLC, -29.7% (active). Moreover, the growth is -30.5% (active) with NCI-H522 lung, -19.8% (active) with A549/ATCC NSCLC, 10.5% in the assay with 786-0 renal and -52.5% (active) with COLO 205 colon.

`COc1ccc(N2CCC(=O)NC2=S)cc1`: the growth in the assay with NCI-H23 lung was 96.2%; in the assay on NCI-H226 lung it was 98.6%; in the assay with NCI-H322M lung, 112%; with HOP-62 NSCLC, 107%; with NCI-H460 lung, 104%; in the assay on HOP-92 NSCLC it was 125%. Moreover, the growth with NCI-H522 lung was 88.9%; in the assay on A549/ATCC NSCLC, 108%; in the assay on 786-0 renal it was 104%; in the assay with COLO 205 colon, 106%.

Take `O=C1/C(=C/c2ccc(Cl)cc2)COc2ccc(O)cc21`: the growth with NCI-H23 lung was 90.9%; with NCI-H226 lung, 98.8%; in the assay with NCI-H322M lung, 94.8%; with HOP-62 NSCLC it was 102%; with NCI-H460 lung it was 102%; in the assay with HOP-92 NSCLC, 95.9%. Besides, the growth in the assay with NCI-H522 lung was 13.9%; with A549/ATCC NSCLC, 89%; in the assay with 786-0 renal it was 64.2%; in the assay on COLO 205 colon, 78.2%.

Turning to `c1cnc2[nH]cc(-c3csc(-c4cn(CCCN5CCOCC5)c5ccccc45)n3)c2c1`, the growth with NCI-H23 lung was 68.1%; with NCI-H226 lung, 61.5%; with NCI-H322M lung, 80.2%; in the assay with HOP-62 NSCLC, 48.7%; in the assay on NCI-H460 lung, 45.4%; in the assay on HOP-92 NSCLC it was 12%. For the same compound, the growth with NCI-H522 lung is 56.9%; with A549/ATCC NSCLC, 54.4%; in the assay with 786-0 renal, 28.4%; with COLO 205 colon, 31.2%.

With `COc1cc(OC)cc(C2=C3CC[C@@H]4[C@H](CC[C@]5(C)C(=O)CC[C@@H]45)C3=CC3C(O)c4cccnc4N4C(=O)COC234)c1` (stereo not given in full), the growth is 98.6% in the assay with NCI-H23 lung; 102% in the assay with NCI-H226 lung; 114% with NCI-H322M lung; 95.3% with HOP-62 NSCLC; 103% in the assay on NCI-H460 lung; 104% in the assay with HOP-92 NSCLC. The growth with NCI-H522 lung was 90.3%; in the assay with A549/ATCC NSCLC, 94.2%; with 786-0 renal, 98.5%; with COLO 205 colon, 109%.
